A word on the AC50: it is the midpoint of the concentration-response curve, whichever way the signal moves.

This note sets out measurements from PubChem BioAssay (EPA / NIEHS).

Test [1] can be described thus: APR_HepG2_P-H2AX_72hr: Apredica 72-hour HepG2 Assay for H2AX Phosphorylation (AID 2282916).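 Note: phospho-histone H2A.x immunostain intensity per cell marking DNA damage.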 The settings on record: imaging, actives raise or lower the signal. In outline:
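HepG2 cells treated 72 h at 0.39–200 uM, 0.5% DMSO final, duplicates. Formaldehyde-fixed, Triton-permeabilised, immunostained for phospho-H2A.x with Hoechst; fluorescence imaged at 20x, bidirectional fit versus DMSO.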

The nature of test [2]: APR_HepG2_MitoMembPot_72hr: Apredica 72-hour HepG2 Assay for Mitochondrial Membrane Potential (AID 2282917). As to conditions: imaging, actives raise or lower the signal. The procedure, abridged:
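HepG2 cells dosed 72 hr with compound at 0.39–200 uM in duplicate, 0.5% v/v DMSO final. Mitochondria stained with 250 nM MitoTracker Red CMXRos for 30 min before formaldehyde fixation, imaged by high-content fluorescence; bidirectional fit versus DMSO.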

A short description of test [3]: APR_HepG2_MitoticArrest_72hr: Apredica 72-hour HepG2 Assay for Mitotic Arrest (AID 2282918). The settings on record: high-content imaging, actives raise or lower the signal. In outline: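 HepG2, 72 hr exposure, 0.39–200 uM in duplicate, 0.5% v/v DMSO final. Formaldehyde-fixed, Triton-permeabilized, anti-phospho-histone H3/FITC plus Hoechst. ArrayScan imaging at 20x; curves fit bidirectionally against DMSO baseline.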

Test [4] is described as follows: APR_HepG2_MicrotubuleCSK_72hr: Apredica 72-hour HepG2 Assay for Microtubule CSK Stabilty (AID 2282919). The settings on record: HepG2 microtubule cytoskeleton, high-content imaging, actives raise or lower the signal. In outline: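 HepG2 cells were exposed 72 hr to compound at 0.39–200 uM in duplicate (0.5% DMSO final), then fixed and permeabilized. Alpha-tubulin immunofluorescence was imaged by high-content microscopy, with bidirectional fitting against DMSO and taxol as positive control.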

Test [5] is described as follows: APR_HepG2_P-H2AX_24hr: Apredica 24-hour HepG2 Assay for H2AX Phosphorylation (AID 2282920). As to conditions: high-content imaging, actives raise or lower the signal. The procedure, abridged: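 HCS fluorescence imaging of phospho-H2A.x immunostain (with Hoechst 33342 nuclear counterstain) in HepG2 after 24 hr compound exposure; 10 concentrations, 0.39–200 uM, duplicate wells, 0.5% v/v DMSO. Gain or loss of signal fitted relative to DMSO baseline.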

Test [6] can be described thus: APR_HepG2_StressKinase_72hr: Apredica 72-hour HepG2 Assay for Stress Kinase (AID 2282921). As to conditions: HepG2 stress kinase (phospho-c-Jun) imaging, actives raise or lower the signal. In outline:
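HepG2 cells treated 72 hr with 0.39–200 uM compound, 0.5% v/v DMSO, duplicate wells. After formaldehyde fixation and Triton permeabilization, stained with anti-phospho-c-Jun (1:500) and Cy3 secondary, imaged at 20x. Fitted in both directions against DMSO.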

The nature of test [7]: APR_HepG2_StressKinase_24hr: Apredica 24-hour HepG2 Assay for Stress Kinase (AID 2282922). The settings on record: HepG2 stress kinase (phospho-c-Jun) imaging, actives raise or lower the signal. The procedure, abridged: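 HepG2 cells exposed 24 h to 0.39–200 uM compound in duplicate (0.5% v/v DMSO final). Cells fixed in 3.7% formaldehyde, permeabilized and immunostained for phospho-c-Jun; read by high-content fluorescence imaging, fitted bidirectionally against DMSO.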

Test [8] in a line: APR_HepG2_p53Act_72hr: Apredica 72-hour HepG2 Assay for p53 Activation (AID 2282923).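 Note: average cellular p53 protein immunofluorescence intensity in HepG2 cells.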 As to conditions: high-content imaging, actives raise or lower the signal. The procedure, abridged: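 HepG2 cells exposed 72 h to 0.39–200 uM in 0.5% DMSO, duplicates. Fixed, permeabilized cells immunostained for p53 (Cy5) with Hoechst; imaged at 20x, fluorescence analyzed bidirectionally against DMSO.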

Test [9] is described as follows: APR_HepG2_MitoMass_72hr: Apredica 72-hour HepG2 Assay for Mitochondrial Mass (AID 2282924).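 Note: MitoTracker Red CMXRos stain intensity per cell imaged as mitochondrial mass.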 As to conditions: high-content imaging, actives raise or lower the signal. In outline: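 HepG2 cells dosed 72 hr at 0.39–200 uM (0.5% DMSO), in duplicate. MitoTracker Red CMXRos 250 nM loaded 30 min before formaldehyde fixation; high-content fluorescence imaging, bidirectional fit versus DMSO.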

Test [10] in a line: APR_HepG2_NuclearSize_72hr: Apredica 72-hour HepG2 Assay for Nuclear Size (AID 2282925). The settings on record: high-content imaging, actives raise or lower the signal. The procedure, abridged:
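HepG2 cells dosed 72 h at 0.39–200 uM (10 concentrations, duplicate) in 0.5% v/v DMSO final. Fixed, Hoechst 33342-stained nuclei imaged; nuclear diameter measured by automated image analysis. Bidirectional fit versus DMSO.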

Activity calls are given as the source filed them. Rule for the calls: active = hit-call score of the fitted dose curve at least 0.9, where 1 is the maximum; inactive = score below 0.9.

In the case of `C#CC(C)(C)NC(=O)c1cc(Cl)cc(Cl)c1`, the call in test [1], in test [2], in test [3], in [4], in test [5] and in test [6] was inactive. Moreover, the outcome in [7], in test [8], in test [9] and in test [10] was inactive.
Take `O=[N+]([O-])c1cc(C(F)(F)F)c(Cl)c([N+](=O)[O-])c1Nc1ncc(C(F)(F)F)cc1Cl`: the results for the AC50 in [1], in test [3] and in [4] were 1.13 µM (active), 0.767 µM (active) and 100 µM (active), respectively. Besides, the compound was classed as inactive in test [2], in [5], in [6], in [7], in [9] and in test [10].
With `CSc1nc(NC(C)C)nc(NC(C)C)n1`, the result in test [1], in test [2], in test [3], in [4], in [5] and in test [6] was inactive. For the same compound, the call in test [7], in test [8], in test [9] and in test [10] was inactive.
Turning to `CN(C)[C@@H]1C(=O)C(C(N)=O)=C(O)[C@@]2(O)C(=O)C3=C(O)c4c(O)cccc4[C@@](C)(O)[C@H]3[C@H](O)[C@@H]12`, the result in test [1], in test [2], in [3], in [4], in test [5] and in test [6] was inactive. Moreover, the outcome in [7], in test [9] and in test [10] was inactive.
As to `C#CCC1=C(C)C(OC(=O)C2C(C=C(C)C)C2(C)C)CC1=O` (configuration not stated), the result in [1], in test [2], in test [3], in test [4], in test [5] and in test [6] was inactive. In addition, the result in test [7], in test [8], in test [9] and in [10] was inactive.
On to `CC(Oc1cccc(Cl)c1)C(=O)O` (configuration not stated), for which the result in test [1], in [2], in test [3], in test [4], in test [5] and in test [6] was inactive. The compound was called inactive in test [7], in [8], in [9] and in [10].
With `CCCCN(CC)c1c([N+](=O)[O-])cc(C(F)(F)F)cc1[N+](=O)[O-]`, the outcome in [1], in test [2], in [3], in [4], in [5] and in [6] was inactive. Moreover, the call in [7], in test [8], in [9] and in test [10] was inactive.
With `CC(C)N(C(=O)SCC(Cl)=C(Cl)Cl)C(C)C`, the compound was called inactive in test [1], in [2], in [3], in [5], in [6] and in [7]. The compound was classed as inactive in test [8], in test [9] and in test [10]. Besides, the AC50 in test [4] is 99.5 µM (active).
Regarding `CC(C1CC1)C(O)(Cn1cncn1)c1ccc(Cl)cc1` (configuration not stated), the compound was called inactive in [1], in [2], in test [3], in test [4], in test [5] and in test [6]. Besides, the result in test [7], in [8], in test [9] and in test [10] was inactive.
In the case of `CON=C(C(=O)OC)c1ccccc1CON=C(C)c1cccc(C(F)(F)F)c1`, the compound was classed as inactive in test [1], in test [2], in test [3], in test [5], in test [6] and in test [7]. The outcome in [8], in test [9] and in test [10] was inactive. Further, the AC50 in test [4] is 0.309 µM (active).
As for `CCCOCC(=Nc1ccc(Cl)cc1C(F)(F)F)n1ccnc1`, the call in test [1], in test [2], in test [3], in test [4], in test [5] and in test [6] was inactive. Further, the result in test [7], in test [8], in test [9] and in test [10] was inactive.
With `N#CSCSC#N`, the result in [1], in [2], in test [3], in test [4], in test [5] and in test [6] was inactive. The call in test [7], in [8], in test [9] and in test [10] was inactive.
In the case of `CN(C)NC(=O)CCC(=O)O`, the outcome in test [1], in test [2], in test [3], in [4], in test [5] and in [6] was inactive. Further, the result in test [7], in test [8], in [9] and in [10] was inactive.
For `FC(F)C(F)(F)OCC(Cn1cncn1)c1ccc(Cl)cc1Cl` (configuration not stated), the AC50 in test [1] is 105 µM (active); in test [3], 100 µM (active); in test [4] it was 84.6 µM (active); in test [8], 116 µM (active). Moreover, the compound was classed as inactive in test [2], in test [5], in test [6], in [7], in test [9] and in test [10].
`CCOP(=S)(OCC)Oc1ccc([N+](=O)[O-])cc1`: the result in test [1], in [2], in [3], in test [4], in test [5] and in test [6] was inactive. Moreover, the call in test [7], in [8], in test [9] and in test [10] was inactive.
`C=C(C)[C@H]1Cc2c(ccc3c2O[C@@H]2COc4cc(OC)c(OC)cc4[C@@H]2C3=O)O1`: the AC50 in test [1] was 1.62 µM (active); in test [2] it was 15.7 µM (active); in test [3], 1.15 µM (active); in test [5] it was 12.2 µM (active); in [6] it was 4.05 µM (active). The compound was classed as inactive in test [4], in [7], in [9] and in test [10].
Consider `CCc1cccc(C)c1N(C(=O)CCl)C(C)COC` (configuration not stated), for which the concentration at half-maximal activity (AC50) in [1] is 87.6 µM (active); in test [3], 82.6 µM (active); in test [4] it was 62.4 µM (active). Also, the outcome in [2], in [5], in test [6], in [7], in test [8] and in test [9] was inactive. Moreover, in [10], the compound was called inactive.
On to `CCNc1nc(Cl)nc(NC(C)(C)C#N)n1`, for which the compound was called inactive in test [1], in test [2], in test [3], in test [4], in [5] and in test [6]. For the same compound, the call in test [7], in [8], in [9] and in [10] was inactive.
